A short description of experiment [1]: RPL19A-GFP modulators, yeast TOR pathway, confirmation, cell-based, S. cerevisiae, flow cytometry, cherry picks, mother/daughter gates (AID 2270;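 active = GFP response below 50% of the DMSO control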). As to conditions: S. cerevisiae RPL19A-GFP strain, 3 h, at 10 µM, stronger effect = lower value, 100 = same GFP as DMSO wells.
Experiment [2] can be described thus: LAP4-GFP expression modulators in yeast, confirmation, cell-based, cherry picks, flow cytometry, mother/daughter gates (AID 2271;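 active = GFP response above 150% of the DMSO control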;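 note: ratio of sample to DMSO plate mean so 100% equals DMSO level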). Particulars: S. cerevisiae LAP4-GFP strain, 3 h, at 10 µM, stronger effect = higher value, 100 means same as DMSO control.
Experiment [3] in a line: modulators of MEP2-GFP levels in yeast, confirmation, S. cerevisiae, flow cytometry GFP, cherry picks (AID 2272;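 active = GFP response above 150% of the DMSO control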;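 note: ratio of well signal to plate DMSO mean so 100% equals DMSO level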). Particulars: S. cerevisiae MEP2-GFP strain, 3 h, at 10 µM, stronger effect = higher value.
The nature of experiment [4]: AGP1-GFP expression modulators, hit retest, confirmation, cell-based, flow cytometry, S. cerevisiae, cherry picks (AID 2273).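 Note: median GFP channel fluorescence over the whole cell population gate.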 As to conditions: S. cerevisiae AGP1-GFP strain, 3 h, at 10 µM.
Experiment [5] can be described thus: modulators of CIT2-GFP expression in yeast, confirmation, S. cerevisiae, GFP fusion, cherry picks, mother/daughter gates (AID 2274). As to conditions: S. cerevisiae CIT2-GFP strain, flow cytometry, 3 h, at 10 µM, stronger effect = higher value.
Experiment [6] in a line: compound autofluorescence in yeast s288c, dose response, artefact control for yeast TOR pathway GFP screen, s288c strain (AID 2757;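 active = fluorescence span over the dose series, or activity score, above about 33, limit read from the data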;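 note: thousands of bead-calibrated equivalent soluble fluorophore molecules from median cell fluorescence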). As to conditions: S. cerevisiae s288c, 520 nm autofluorescence, flow cytometry, 3 h; at 33 µM; stronger effect = higher value; zero means same as solvent-only cells.
[7] abbreviates: measured here: daughter cell gate.
Setting [8] is: measured here: mother cell gate.
Where [9] appears, read: measured here: daughter cell gate response.
Setting [10] is: measured here: mother cell gate response.

The values that follow come from PubChem BioAssay.

Molecules are shown by their SMILES. The list shows a part of the results. Activity calls are given as the source filed them.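 Rule for the calls, unless noted: active = GFP response above 150% of the DMSO level; inconclusive = fewer than 70 events counted for a yeast strain; inactive = the rest.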

For `C/C(=N\NC(=O)c1ccc(Cl)c(Cl)c1)c1ccccn1`, the GFP response vs DMSO is 104% (inactive) in experiment [1], 96.4% in experiment [1] (setting [7]), 88.5% in experiment [1] (setting [8]) and 118% (inactive) in experiment [3]. In addition, the GFP response relative to DMSO in experiment [2] is 269% (active). Besides, the GFP response, % of DMSO in experiment [4] was 127% (inactive); in experiment [5], 114% (inactive); in experiment [5] (setting [7]), 97.6%; in experiment [5] (setting [8]), 99.3%.

For the compound `O=C(Nc1c(-c2ccccc2)nc2c(Br)cc(Br)cn12)c1ccco1`, the GFP response vs DMSO in experiment [1] was 94.5% (inactive); in experiment [1] (setting [7]), 94.7%; in experiment [1] (setting [8]), 92.1%; in experiment [3], 103% (inactive). The GFP response relative to DMSO in experiment [2] is 92.9% (inactive). The GFP response, % of DMSO in experiment [4] is 98.8% (inactive); in experiment [5], 100% (inactive); in experiment [5] (setting [7]) it was 85.2%; in experiment [5] (setting [8]), 90.4%.

For `CCOC(=O)c1cc(-c2ccc(/C=C3/C(=O)NC(=O)C(C#N)=C3C)o2)ccc1Cl`, the GFP response vs DMSO in experiment [1] is 67.6% (inactive); in experiment [1] (setting [8]) it was 55.4%; in experiment [3], 160% (inactive). Further, the GFP response relative to DMSO in experiment [2] was 240% (active); in experiment [2] (setting [9]), 141%; in experiment [2] (setting [10]), 231%. Further, the GFP response, % of DMSO was 104% (inactive) in experiment [4], 118% (inactive) in experiment [5], 103% in experiment [5] (setting [7]) and 101% in experiment [5] (setting [8]).

As to `Cc1ccc(/C=C/c2ccc(N(C)C)cc2)[n+](C)c1`, the GFP response vs DMSO in experiment [1] was 101% (inactive); in experiment [1] (setting [7]), 94.2%; in experiment [1] (setting [8]), 93.8%; in experiment [3] it was 133% (inactive). Besides, the GFP response relative to DMSO in experiment [2] is 119% (inactive). Besides, the GFP response, % of DMSO was 103% (inactive) in experiment [4], 121% (inactive) in experiment [5], 121% in experiment [5] (setting [7]) and 110% in experiment [5] (setting [8]).

For `Cc1ccc(-c2nn(C(C)(C)C)c3ncnc(N)c23)cc1`, the GFP response vs DMSO in experiment [1] is 46.7% (active); in experiment [1] (setting [7]) it was 43.7%; in experiment [1] (setting [8]), 46.7%; in experiment [3], 116% (inactive). Moreover, in experiment [2], the GFP response relative to DMSO is 175% (active). Moreover, the GFP response, % of DMSO in experiment [4] was 95.7% (inactive); in experiment [5] it was 45.8% (inactive); in experiment [5] (setting [7]) it was 62.1%; in experiment [5] (setting [8]), 43.5%. In addition, the fluorescence change (kMESF span) in experiment [6] is -0.9 (inactive).

For `Cc1ccccc1NC(=O)COC(=O)c1cc(=O)c2ccccc2o1`, the GFP response vs DMSO was 99.7% (inactive) in experiment [1], 104% in experiment [1] (setting [8]) and 97.8% (inactive) in experiment [3]. Besides, the GFP response relative to DMSO in experiment [2] is 98.7% (inactive); in experiment [2] (setting [9]) it was 98.7%; in experiment [2] (setting [10]) it was 86%. Further, the GFP response, % of DMSO in experiment [4] was 95.4% (inactive); in experiment [5], 104% (inactive).

In the case of `CN(C)c1ccc(/C=C/c2ccc3ccccc3[n+]2C)cc1`, the GFP response vs DMSO in experiment [1] is 95.3% (inactive); in experiment [1] (setting [7]), 90%; in experiment [1] (setting [8]), 88.7%; in experiment [3] it was 107% (inactive). Besides, in experiment [2], the GFP response relative to DMSO was 98.7% (inactive). The figures for the GFP response, % of DMSO in experiment [4], in experiment [5] and in experiment [5] (setting [8]) were 89.5% (inactive), 107% (inactive) and 95.5%, respectively.

`CCCc1[nH]nc2c1C(c1ccc(OC(=O)N3CCOCC3)c(OC)c1)C(C#N)=C(N)O2` (stereo unspecified): the GFP response vs DMSO in experiment [1] is 100% (inactive); in experiment [1] (setting [7]), 101%; in experiment [1] (setting [8]), 95.4%; in experiment [3], 100% (inactive). For the same compound, the GFP response relative to DMSO in experiment [2] was 102% (inactive). The GFP response, % of DMSO is 97.8% (inactive) in experiment [4], 97.8% (inactive) in experiment [5], 89.9% in experiment [5] (setting [7]) and 97.7% in experiment [5] (setting [8]).

In the case of `Cn1c(C(=O)O)cc2c(=O)n3ccccc3nc21`, the GFP response vs DMSO in experiment [1] was 101% (inactive); in experiment [1] (setting [7]), 99.3%; in experiment [1] (setting [8]), 99%; in experiment [3], 104% (inactive). Further, the GFP response relative to DMSO in experiment [2] was 97.7% (inactive). The GFP response, % of DMSO is 102% (inactive) in experiment [4], 104% (inactive) in experiment [5], 104% in experiment [5] (setting [7]) and 95.6% in experiment [5] (setting [8]).

As to `CCC(=O)Nc1ccc(NC(=O)c2cc3ccccc3o2)c(OC)c1`, the GFP response vs DMSO in experiment [1] was 100% (inactive); in experiment [3], 101% (inactive). In addition, the values for the GFP response relative to DMSO in experiment [2], in experiment [2] (setting [9]) and in experiment [2] (setting [10]) were 94.4% (inactive), 95.9% and 96.2%, respectively. For the same compound, the GFP response, % of DMSO is 100% (inactive) in experiment [4], 94.4% (inactive) in experiment [5], 95.6% in experiment [5] (setting [7]) and 88.2% in experiment [5] (setting [8]).

As for `CCCNC(=O)COC(=O)c1ccc(S(=O)(=O)N2CCCC2)cc1`, the GFP response vs DMSO is 97.2% (inactive) in experiment [1], 89.4% in experiment [1] (setting [7]), 88.1% in experiment [1] (setting [8]) and 98.8% (inactive) in experiment [3]. For the same compound, the results for the GFP response relative to DMSO in experiment [2] and in experiment [2] (setting [9]) were 94.9% (inactive) and 82.6%, respectively. Besides, the GFP response, % of DMSO in experiment [4] was 99.8% (inactive); in experiment [5], 99.7% (inactive); in experiment [5] (setting [7]) it was 90.5%; in experiment [5] (setting [8]), 78.8%.

Consider `CCCc1[nH]nc2c1C(c1ccccc1OC)C(C#N)=C(N)O2` (stereo unspecified), for which the GFP response vs DMSO is 98% (inactive) in experiment [1], 94.4% in experiment [1] (setting [7]), 94.3% in experiment [1] (setting [8]) and 120% (inactive) in experiment [3]. The GFP response relative to DMSO in experiment [2] is 116% (inactive); in experiment [2] (setting [10]), 100%. Besides, the GFP response, % of DMSO in experiment [4] was 102% (inactive); in experiment [5], 115% (inactive); in experiment [5] (setting [7]), 121%; in experiment [5] (setting [8]), 112%.

For `CCCc1ccc(OCC(=O)NNC(=S)NC(=O)c2ccco2)cc1`, the figures for the GFP response vs DMSO in experiment [1], in experiment [1] (setting [8]) and in experiment [3] were 111% (inactive), 97.1% and 139% (inactive), respectively. Also, the figures for the GFP response relative to DMSO in experiment [2] and in experiment [2] (setting [10]) were 259% (active) and 226%, respectively. Further, the GFP response, % of DMSO in experiment [4] is 123% (inactive); in experiment [5] it was 112% (inactive); in experiment [5] (setting [7]) it was 85.2%; in experiment [5] (setting [8]), 99.3%. Further, the fluorescence change (kMESF span) in experiment [6] is 9.67 (inactive).

With `CCc1nnc(NC(=O)c2nc(S(=O)(=O)Cc3ccccc3)ncc2Cl)s1`, the GFP response vs DMSO in experiment [1] is 94.9% (inactive); in experiment [1] (setting [7]) it was 95.9%; in experiment [1] (setting [8]), 91.4%; in experiment [3], 103% (inactive). Moreover, the GFP response relative to DMSO in experiment [2] is 98.9% (inactive). Besides, the GFP response, % of DMSO in experiment [4] was 97.3% (inactive); in experiment [5] it was 101% (inactive); in experiment [5] (setting [7]), 103%; in experiment [5] (setting [8]) it was 97.1%.

Regarding `O=C1C=C(c2ccc(Cl)cc2)C(=O)N1Nc1ccccc1`, the GFP response vs DMSO in experiment [1] is 61.9% (inactive); in experiment [1] (setting [7]) it was 89.1%; in experiment [1] (setting [8]), 51.9%; in experiment [3], 113% (inactive). Further, the GFP response relative to DMSO in experiment [2] was 96.2% (inactive); in experiment [2] (setting [10]), 81.9%. In addition, the GFP response, % of DMSO in experiment [4] is 102% (inactive); in experiment [5], 66.5% (inactive); in experiment [5] (setting [7]) it was 99.7%; in experiment [5] (setting [8]), 53.7%. In experiment [6], the fluorescence change (kMESF span) is 0.3 (inactive).

`CCOC(=O)C(C(=O)OCC)C(C(=O)OCC)N1CCOCC1` (stereo unspecified): the GFP response vs DMSO in experiment [1] was 74.1% (inactive); in experiment [1] (setting [8]), 61.4%; in experiment [3] it was 108% (inactive). The GFP response relative to DMSO in experiment [2] was 182% (active); in experiment [2] (setting [9]), 158%; in experiment [2] (setting [10]) it was 165%. Moreover, the GFP response, % of DMSO in experiment [4] was 90.2% (inactive); in experiment [5] it was 86.1% (inactive); in experiment [5] (setting [7]), 105%; in experiment [5] (setting [8]), 72.5%.

As to `CCCc1nn(C)c2c1C(c1cccnc1)C(C#N)=C(N)O2` (stereo unspecified), the GFP response vs DMSO is 101% (inactive) in experiment [1], 106% in experiment [1] (setting [7]) and 97.8% (inactive) in experiment [3]. Besides, the GFP response relative to DMSO in experiment [2] is 97.4% (inactive). The GFP response, % of DMSO was 98.3% (inactive) in experiment [4] and 111% (inactive) in experiment [5].
